# According to publication PMC7819943, “Rice protein-binding microarrays: a tool to detect cis-acting elements near promoter regions in rice”:
# Over roughly 68,000 sequences, “fluorescence intensity (a.u.)” has its median near 9,100; the highest 2% begin near 16,000. For the sample, the highest values were picked, then their nearest neighbours and some sequences at random.
# Molecular target: OsWRKY34 (Oryza sativa, UniProt Q0JBA9 1-250)
# Experiment: protein-binding microarray (RPBM); PBS, 2% BSA, 51.3 ng/ul salmon testes DNA, 50 uM zinc acetate, 200 nM TF, 25 C, 1 h; high values mean tight binding
# Conditions: protein: recombinant; tags: N-terminal polyhistidine and DsRed monomer fusion (pET32a); label: CyDye5-dUTP incorporated in the synthesized complementary strand; 3' TTTTT single-stranded linker to array surface; dsDNA, one strand shown
# How it was run: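 Transcription factors were made in E. coli BL21-CodonPlus as N-terminal fusions to a polyhistidine tag and DsRed, then purified on Ni–NTA. After primer extension with Cy5-dUTP and blocking with 2% BSA, a custom Agilent array was exposed for 1 h at 25 °C to 200 nM protein in PBS, 2% BSA, salmon testes DNA and 50 µM zinc acetate. Washed arrays were scanned on an Axon 4000B, and the binding signal is per-feature fluorescence intensity in arbitrary units.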
# Chain of OsWRKY34 (Q0JBA9 entry or part of it): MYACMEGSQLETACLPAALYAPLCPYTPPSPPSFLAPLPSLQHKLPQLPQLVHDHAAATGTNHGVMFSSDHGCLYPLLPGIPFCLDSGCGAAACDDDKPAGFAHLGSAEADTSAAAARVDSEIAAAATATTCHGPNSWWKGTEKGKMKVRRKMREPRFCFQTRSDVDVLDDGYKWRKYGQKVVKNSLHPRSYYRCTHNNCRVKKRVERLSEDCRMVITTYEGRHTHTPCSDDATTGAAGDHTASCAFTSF
row,Sequence,binding signal
1,TTGTGTTTGGGCGGGAGAATTTTTGGGGATAGATTTGCGCCGGAGTCACCTAGTGCAG,18500 fluorescence intensity (a.u.)
2,AGGTGATGTTTGGGGTCGTTGGGTTGGTCCGCGTTCTTGCCGGAGTCACCTAGTGCAG,17400 fluorescence intensity (a.u.)
3,TTTGGTGGTGTGCAAGTGGAGTGGTTTATAAAATTATGTCCGGAGTCACCTAGTGCAG,8980 fluorescence intensity (a.u.)
4,TTTTTATTCCACCGCTTTGTCGTTCTCGCAATCTCGCTGTCGGAGTCACCTAGTGCAG,17700 fluorescence intensity (a.u.)
5,GGTTGTCGTCGTCGTCGTGGCCTACGCCTTCGCTGCTGCTCGGAGTCACCTAGTGCAG,10600 fluorescence intensity (a.u.)
6,GGGCGCGATGGGTTGGGGTGTGTTTCCGTGGATTGATGACCGGAGTCACCTAGTGCAG,21100 fluorescence intensity (a.u.)
7,CACCTGCCTCCTCCTACCACCAGCCGCCGCCGACGACTAACGGAGTCACCTAGTGCAG,8550 fluorescence intensity (a.u.)
8,TCGCCGGCGGAGGAGTTGGTGTGGAGAGGGCGGGGAGATGCGGAGTCACCTAGTGCAG,9560 fluorescence intensity (a.u.)
9,CGCTGCGCTGCCGGTCCATTTCTAGAAGCCCTCGCGCTCCCGGAGTCACCTAGTGCAG,9130 fluorescence intensity (a.u.)
10,CTTTCCTTGCGCTGTTCTTCGCTTCATCCATCCATCAGCTCGGAGTCACCTAGTGCAG,10800 fluorescence intensity (a.u.)
11,CGGTGGGGAGGCCGGGAGGGAGGAGGAGAGAAGAGGAGTGCGGAGTCACCTAGTGCAG,9450 fluorescence intensity (a.u.)
12,AGATACATACGCCCACCCGCCGCGCCCACTTCCGTCCAAACGGAGTCACCTAGTGCAG,8490 fluorescence intensity (a.u.)
13,CCTCCCTCACCGTCTTCCGCCTCGCCATCTCCAGCTCCGACGGAGTCACCTAGTGCAG,10100 fluorescence intensity (a.u.)
14,TGCCTCTGTTACCACACTCTCACCTTGCTTAATAAATGCTCGGAGTCACCTAGTGCAG,9800 fluorescence intensity (a.u.)
15,TATTACTCCCTTCGTATTTTAATGTATGACGCCGTTGACTCGGAGTCACCTAGTGCAG,8820 fluorescence intensity (a.u.)
16,ATCTGTCAGTGCCACATCACCACCACACAACCGCAAAGAACGGAGTCACCTAGTGCAG,9250 fluorescence intensity (a.u.)
17,GATCCGCATCACTGATTCACTGCACTTCGCCCGCCGTCTGCGGAGTCACCTAGTGCAG,9810 fluorescence intensity (a.u.)
18,CGTCTTTTCTCCTTGTCTTGCTAGCCATATCAACGGAAGGCGGAGTCACCTAGTGCAG,8080 fluorescence intensity (a.u.)
19,TACTGGTCGTCTGGTCTACTCCGTCTCTCCTCTTCTCTCCCGGAGTCACCTAGTGCAG,12200 fluorescence intensity (a.u.)
20,GCCCGCGCCGTCTACCAGGACGCCGACGTCTACCTCCTCGCGGAGTCACCTAGTGCAG,8470 fluorescence intensity (a.u.)
21,TAGCTCATTCATGCCTCCATCGGTTGACTTTTTTTTTCTACGGAGTCACCTAGTGCAG,20500 fluorescence intensity (a.u.)
22,TTTCTTGGTTCCTGTGTCTAAGCCAGCTGTAAACTTACAACGGAGTCACCTAGTGCAG,8450 fluorescence intensity (a.u.)

row,Sequence,binding signal
1,CAAGTCACGTATAAAATATTAATCATGTTTTATCATCTAACGGAGTCACCTAGTGCAG,8050 fluorescence intensity (a.u.)
2,GCAACTGCACATGTGCTTATTTAGTTTCTGCATTGGTCAACGGAGTCACCTAGTGCAG,12200 fluorescence intensity (a.u.)
3,TAATGTATGACGTCGTTGACTTTTTGTTAAACGTTTGATCCGGAGTCACCTAGTGCAG,15600 fluorescence intensity (a.u.)
4,ATGGGGTATTTAGGATGGGCAATATTTTGGTAGTGAGGAGCGGAGTCACCTAGTGCAG,9430 fluorescence intensity (a.u.)
5,GAAGTGATGAATATATTAAACTGGTTTGGCTATTATTTCCCGGAGTCACCTAGTGCAG,8360 fluorescence intensity (a.u.)
6,GTACACGTTACCCGCGTGGGTGTGGGTATGGGGATGATTTCGGAGTCACCTAGTGCAG,11700 fluorescence intensity (a.u.)
7,TAAAGCTTTATATAGCTGGCCCGCTGACTTTTTTATATATCGGAGTCACCTAGTGCAG,9020 fluorescence intensity (a.u.)
8,TATACCTCTCTCTCTCTCTCTCTCTCTCTCTCTCTCTCTTCGGAGTCACCTAGTGCAG,8280 fluorescence intensity (a.u.)
9,AATACTCCCTCCGTTTCGAAATATTTGACGCCGTTGACTTCGGAGTCACCTAGTGCAG,12400 fluorescence intensity (a.u.)
10,GGGCGGGTTTGGATTTTTATTTGGTTTTCCTATGGAGTCCCGGAGTCACCTAGTGCAG,17800 fluorescence intensity (a.u.)
11,AGTTTGTTTTTTTTCTGTCCTTGACATGGCCATTTTGTTACGGAGTCACCTAGTGCAG,9920 fluorescence intensity (a.u.)
12,CAAATTACTTCCTTTTCAAAATCTAGGATACCGTTGACTTCGGAGTCACCTAGTGCAG,9460 fluorescence intensity (a.u.)
13,CTAGCCCGTTAACATTACTGTTCATCTCCCTATCCGTCTCCGGAGTCACCTAGTGCAG,9570 fluorescence intensity (a.u.)
14,GCAGTACACTGATACGATACAATCGTTGACTGTTTCAGGACGGAGTCACCTAGTGCAG,9230 fluorescence intensity (a.u.)
15,TCATATATGAGTTTGTGGGTGTGGGTGTTTGCGAGCTTTTCGGAGTCACCTAGTGCAG,30700 fluorescence intensity (a.u.)
16,GTATTGCAATTTTTTTTTGTTTGTGTTGTATCTGTTCTCTCGGAGTCACCTAGTGCAG,8110 fluorescence intensity (a.u.)
17,CTGATTCGAACGCAGCCATAGTCACTCTTTCACTCTCACTCGGAGTCACCTAGTGCAG,11000 fluorescence intensity (a.u.)
18,GGTGGTGCGCGAGCGTCGGCGGTCGGCGGGAGGGCGGGAGCGGAGTCACCTAGTGCAG,9180 fluorescence intensity (a.u.)
19,ACATCCTTCTGGGTTGATTTTTTTCTATAGAGGGGTAGGTCGGAGTCACCTAGTGCAG,8590 fluorescence intensity (a.u.)
20,CTCTCTCCAATCTCCATCTCTCTGTCTGATTTGTAATCTTCGGAGTCACCTAGTGCAG,16500 fluorescence intensity (a.u.)
21,ACCCACCACAACCAGTGATCAGACACCACCTACCGCGCGCCGGAGTCACCTAGTGCAG,8330 fluorescence intensity (a.u.)
